BCR signal inh: chronic active BCR signaling inhibition. ABC-DLBCL IkBa-CBG/CBR reporter, luminescence ratio, 4 h. Potency, µM (highest dose often 46.1 µM), for inactives: at the highest dose activity change, negative = inhibition, actives largely listed as inhibitors. hit rate 0.05% among 340,000; active = well fitted inhibition curve with a large enough effect in the signal ratio, with a control signal flat, not every such curve was filed as active; inconclusive = small, poorly fitted or top-dose-only effect, or effect the other way, or a change in a side signal; the % refers to the signal ratio;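 also: potency is read from the fitted curve at half-maximal effect; plate controls were basal doxycycline-induced cells for no effect and cells given 10 µM MG132 for full effect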
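Concentration-response series (up to 46 uM) were applied to TMD8 dual-reporter cells for 4 h at 37C with doxycycline. Green/red ratio, after filter-overlap correction, defined %Activity; red signal alone was normalised to basal cells and zero luminescence.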
RORgamma inh: ROR gamma (mouse) transcription inhibition; P51450; Drosophila S2 Gal4-RORgamma UAS-luciferase reporter, 20 h; Potency, µM (titrated, usually from 53.6 µM), for inactives: top-dose activity change, negative = inhibition, actives largely listed as inhibitors; hit rate 5.4% among 310,000; AID 2551; also: potency is read from the fitted curve at half-maximal effect; % is scaled to controls: 0 for no effect and ±100 for the full control effect; nearly all actives have a fitted effect of over 60% in size
Target sequence (P51450 whole entry, looked up, the tested form may be a part): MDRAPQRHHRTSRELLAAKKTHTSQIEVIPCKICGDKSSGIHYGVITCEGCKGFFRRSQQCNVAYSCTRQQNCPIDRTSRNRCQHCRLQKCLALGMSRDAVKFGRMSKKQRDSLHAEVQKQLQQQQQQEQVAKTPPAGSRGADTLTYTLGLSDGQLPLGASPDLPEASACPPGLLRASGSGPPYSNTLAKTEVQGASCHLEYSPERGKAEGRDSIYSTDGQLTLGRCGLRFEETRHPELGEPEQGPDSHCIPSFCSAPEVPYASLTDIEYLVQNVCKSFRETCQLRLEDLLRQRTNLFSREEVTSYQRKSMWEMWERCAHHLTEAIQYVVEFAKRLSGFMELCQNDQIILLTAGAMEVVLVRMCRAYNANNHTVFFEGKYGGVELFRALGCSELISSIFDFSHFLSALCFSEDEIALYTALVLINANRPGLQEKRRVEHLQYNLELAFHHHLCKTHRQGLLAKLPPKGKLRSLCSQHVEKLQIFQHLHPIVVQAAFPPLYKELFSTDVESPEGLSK
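Read-out: Photinus luciferase luminescence; inhibitors lower reporter signal. Insect Schneider cells with Gal4-ROR gamma fusion under metallothionein promoter, UAS reporter; 700 uM final copper sulfate induction, 20 hr, ambient temperature.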
MCF10A rerep: DNA re-replication induction in MCF 10a cells; MCF 10A DNA re-replication, Hoechst nuclear intensity, 48 h; hit rate 2.9% among 350,000; Potency, µM (doses to about 46.1 µM), for inactives: at the highest dose activity, positive = re-replication, actives largely listed as activators; also: potency is read from the fitted curve at half-maximal effect; % of control where 0% means no effect; nearly all actives have a fitted effect of over 50% in size
Giardia kill: Giardia lamblia killing | Giardia lamblia trophozoite viability | activity change, % at 7.66 µM, hits read low | hit rate 0.15% among 340,000 | AID 540267; in the data active = activity change below about -80%; inconclusive = between about -30% and that limit;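 also: parasites exposed to compound for two days anaerobically before the ATP read; % is scaled to controls: 0 for no effect and ±100 for the full control effect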
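Anaerobic 48 hrs incubation at 37 deg C of 100 trophozoites/well with test compounds; ATPLite 1-Step luminescence, 15-30 min RT, reports cellular ATP as viability.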
VP16 counter: Gal4-VP16 reporter inhibition counter-screen | Drosophila S2 Gal4-VP16 UAS-luciferase, luminescence, 20 h | Potency, µM (titrated, usually from 53.6 µM), for inactives: top-dose activity, negative = inhibition, most hits filed as inhibitors | hit rate 3.5% among 310,000 | AID 2546;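 also: Gal4-VP16 expression switched on by copper sulfate through the metallothionein promoter; potency is read from the fitted curve at half-maximal effect; % is scaled to controls: 0 for no effect and ±100 for the full control effect; nearly all actives have a fitted effect of over 50% in size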
SW480 rerep: induces DNA re-replication in SW480 colon adenocarcinoma cells | SW480 DNA re-replication, Hoechst DNA content imaging, 48 h | Potency, µM (top dose mostly 46.1 µM), inactives show at the highest dose re-replication activation, hits mostly activators | hit rate 1.8% among 340,000 | AID 624297; also: potency is read from the fitted curve at half-maximal effect; % of control where 0% means no effect; nearly all actives have a fitted effect of over 55% in size
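SW480 cells exposed to compounds for 48 hr at 37 C, 5% CO2, then Hoechst-stained 40 min. Nuclear DNA content imaged by fluorescence scanning (405 nm excitation, 500-530 nm emission); re-replication scored as increased high-intensity nuclei.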
* marks the source's active call; other numbers are inactive results; ? = inconclusive; . = not tested or not shown; ! = repeats disagree; [ ] = dose if it differs, or a comment. Most compounds without a hit are left out; they make up all but 8.3% or so of the library. Unless noted, calls follow the shape of the dose curve; as a rule, active = well fitted curve in the direction sought with a large enough effect; inconclusive = small, poorly fitted or top-dose-only effect, or another doubt; inactive = no such curve, though single readings can be large; an effect the other way counts as inactive or inconclusive.

SMILES	BCR signal inh	RORgamma inh	MCF10A rerep	Giardia kill	VP16 counter	SW480 rerep
COc1ccc(Cl)cc1S(=O)(=O)n1c([N+](=O)[O-])cnc1C	3%	-11%	12%	2	-3%	-8%
O=c1cc(-c2ccccc2)[nH]c2cc(Cl)ccc12	-9%	2%[96.6 µM]	1.6µM*	?	-8%[96.6 µM]	0.73µM*
O=C(COc1cccc2cccnc12)N/N=C/c1ccccc1O	?	?	-17%	1	-5%	-22%
CNC(=S)N/N=C/c1c(C)c(C(=O)c2ccc(F)cc2)n2ccccc12	-6%	5µM*	16%	21	7.9µM*	21%
O=S1(=O)c2ccc(Br)cc2N2CCC[C@H]2CN1Cc1ccccc1	-2%	.	2.6µM*	-28	.	5.2µM*
C(=C\c1nc(N2CCCCCC2)c2ccccc2n1)/c1ccccc1	23%	?	21µM*	3	-16%	?
COc1ccccc1NC(=O)COc1cccnc1[N+](=O)[O-]	1%	.	-3%	?	.	-8%
Cc1cc(C)c2nc(/N=C(\N)NC(=O)c3ccccc3)nc(C)c2c1	?	0%	20%	-11	-13%	-6%
O=C(CNC(=O)c1ccc(Cl)cc1)OC1CCOC1=O (centres undefined)	1%	-4%	13%	-8	2%	-2%
CCCSc1nsc(NC(=O)CCC)n1	?	31%	-4%	-4	-8%	-1%
O=C(c1cc(COc2ccc3ncccc3c2)on1)N1CCCC1	0%	?	14%	33	13µM*	3%
COC(=O)c1sccc1NC(=S)Nc1cc(OC)ccc1OC	-10%	11µM*	1%	-2	?	-17%
COc1cccc(C2C=C(c3cccs3)Nc3ncnn32)c1OC (centres undefined)	1%	11µM*	-5%	-13	?	-5%
COc1ccc(-c2cc3nc(-c4ccccc4)cc(N4CCCC(O)C4)n3n2)cc1 (centres undefined)	-6%	4%	21µM*	-15	-24%	?
COc1ccccc1N(CC(=O)NC1CCCCC1)C(=O)CNC(=O)c1cccs1	?	-10%	6%	10	-6%	2%
Cc1ccc(S(=O)(=O)N[C@H]2COC(=O)[C@H](C)COC(=O)[C@H](C)NC(=O)C/C=C\[C@H]2C)cc1	.	9%[10 µM]	.	.	-3%[10 µM]	.
Cc1cccc(Oc2nc(-c3ccccn3)nc3ccccc23)c1	?	0.56µM*	5%	-6	2.2µM*	79%
COc1ccc(/C=C2\SC(=O)N(CCc3nnc(N)s3)C2=O)cc1	-1%	-15%	1%	23	-20%	-2%
CC(=O)c1ccc(Oc2cc(-c3ccccc3)nc(-c3ccccc3)n2)cc1	10%	17%	1%	-17	-2%	21µM*
CC1C=CCC2C(=O)N(c3cccc(C(=O)Nc4ccc(F)cc4)c3)C(=O)C12 (centres undefined)	?	37%	-4%	5	3%	-3%
CN1CCN(C(=S)c2cn(Cc3ccccc3)c3ccccc23)CC1	7%	?	?	-2	-1%	-1%
O=C(Nc1nc2ccccc2[nH]1)c1ccc(Br)o1	?	7.1µM*	?	-17	?	26%
CCOC(=O)/C=C/C(=O)Nc1ccc(Oc2ccccc2)cc1	-12%	?	16µM*	-29	0%	18%
CSc1ccc(/C=N/NC(=O)c2ccccc2Cl)cc1	?	11%	23µM*	-11	?	?
COC(=O)N/N=C/c1cn(Cc2ccc(F)cc2)c2ccccc12	-12%	45%	5%	2	3%	1%
SMILES	BCR signal inh	RORgamma inh	MCF10A rerep	Giardia kill	VP16 counter	SW480 rerep
CCC(=O)NC(=S)NNC(=O)c1ccc([N+](=O)[O-])cc1	-1%	?	0%	?	0%	1%
CCC(=O)NC(=S)Nc1cccc(NC(=O)CC)c1	4%	-21%	3%	10	3%	-7%
c1ccc(-c2ccc(OCCCNC3CCCC3)cc2)cc1	?	-7%	6.5µM*	-26	0%	?
CC(C)CCN1CCc2nc(COc3ccccc3)c3c(c2C1)COC(C)C3 (centres undefined)	.	1%[10 µM]	.	.	0%[10 µM]	.
Cc1cc(C(=O)NC2CCCc3c2cnn3-c2ccc(C)c(C)c2)no1 (centres undefined)	1%	?	2%	-26	-24%	-18%
N/C(=N\OC(=O)c1cccc2ccccc12)c1ccncc1	?	-17%	4%	-7	-8%	2%
CC1CCC2(CC1)NC(=O)N(CC(=O)c1ccc(CNC(=O)C(C)(C)C)s1)C2=O (centres undefined)	-1%	.	-7%	-6	.	-3%
CC(C)(Cc1ccc(O)cc1)NC(=O)c1ccccc1	-1%	11%	26%	-5	-5%	?
CCc1nc2ccc(C(=O)O)cc2nc1CC	?	0.71µM*	3%	5	?	-2%
N/C(Cc1ccccc1)=N\OC(=O)c1cccc2ccccc12	?	-7%	15%	-1	8.9µM*	-321%
COC(=O)CC1C(=O)NCCN1C(=S)NC(=O)CCc1ccccc1 (centres undefined)	1%	-11%	-1%	15	-19%	6%
CCCC[n+]1ccn(C2=C([O-])c3ccccc3C(=O)/C2=N\S(=O)(=O)c2ccc(Cl)cc2)c1	8%	1.6µM*	9%	-2	?	24%
Cc1cccc(-n2cc[nH]c2=S)c1	-2%	7.9µM*	3%	-7	?	1%
Cc1ccc(NC(=O)c2sc3nc(C)nc(N4CCN(c5ccccn5)CC4)c3c2C)c(C)c1	6%	10%	?	9	-3%	11%
Cc1[nH]n(-c2ccccc2)c(=O)c1C(c1ccc(C(=O)O)cc1)c1c(C)[nH]n(-c2ccccc2)c1=O	-1%	-10%	-1%	-16	-17%	-6%
Fc1ccc(-c2ncc3ccccn23)cc1	-6%	-39%	1%	-8	-19%	2%
O=C(Nc1cccc(O)c1)c1cc(-c2ccc3c(c2)OCO3)on1	?	4µM*	2%	-82*	1.4µM*	4%
CN1CCN(S(=O)(=O)c2ccc(NC(=S)NC(=O)C3CCC3)cc2)CC1	4%	-6%	-9%	-17	-2%	-2%
Cc1ccc(CSc2nc3c(c(SCC(=O)O)n2)CCCC3)cc1	?	25%	11%	-9	-6%	-4%

Screens as filed in PubChem BioAssay.
